# Experimental data: PubChem BioAssay AID1159580 (chemical genetic matrix, 2015)
# Among all 5,500 compounds or so, about 2,000 (36%) were called active. Inconclusive results (about 18%) are left out. The list shows a part of the results. Values without a mark were called inactive. Cut-off read from the data, not from the text of the source: active = normalized growth mostly below about 0.91 (no sharp cut-off); inconclusive = no clear call, values can overlap the other calls; inactive = mostly above about 0.92.
# Experiment: chemical genetic growth profiling, strain panel (AID 1159580);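 note: tested at 20 µM; growth read once vehicle control cultures reached saturation at 30 °C; 1 = growth at the plate median or of vehicle wells; lower values mean less growth of the strain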
# Details: growth OD
# [1] = S. cerevisiae deletion strains, locus YAL040C, strain CLN3, active compounds read low
# [2] = S. cerevisiae deletion strains, locus YDR363W, strain ESC2, active compounds read low
# [3] = S. cerevisiae deletion strains, locus YER002W, strain NOP16, active compounds read low
# [4] = S. cerevisiae deletion strains, locus YMR307W, strain GAS1, active compounds read low
# [5] = S. cerevisiae deletion strains, locus YNL153C, strain GIM3, active compounds read low
# [6] = S. cerevisiae deletion strains, locus YNL175C, strain NOP13, active compounds read low
# [7] = S. cerevisiae deletion strains, locus YNL197C, strain WHI3, active compounds read low
# [8] = S. cerevisiae deletion strains, locus YNL224C, strain SQS1, active compounds read low
# [9] = S. cerevisiae deletion strains, locus YOR083W, strain WHI5 (second series), active compounds read low
# [10] = S. cerevisiae deletion strains, locus YPL055C, strain LGE1, active compounds read low
# [11] = S. cerevisiae deletion strains, locus YPL241C, strain CIN2, active compounds read low
# [12] = S. cerevisiae deletion strains, locus YAL013W, strain DEP1, active compounds read low
# [13] = S. cerevisiae deletion strains, locus YBR229C, strain ROT2, active compounds read low
# [14] = S. cerevisiae deletion strains, locus YDL101C, strain DUN1, active compounds read low
# [15] = S. cerevisiae deletion strains, locus YDL134C, strain PPH21, active compounds read low
# [16] = S. cerevisiae deletion strains, locus YDR150W, strain NUM1, active compounds read low
# [17] = S. cerevisiae deletion strains, locus YEL061C, strain CIN8, active compounds read low
# [18] = S. cerevisiae deletion strains, locus YGR078C, strain PAC10, active compounds read low
# [19] = S. cerevisiae deletion strains, locus YGR229C, strain SMI1, active compounds read low
# [20] = S. cerevisiae deletion strains, locus YHR030C, strain SLT2, active compounds read low
# [21] = S. cerevisiae deletion strains, locus YHR087W, strain rtc3, active compounds read low
# [22] = S. cerevisiae deletion strains, locus YJR043C, strain POL32, active compounds read low
# [23] = S. cerevisiae deletion strains, locus YJR075W, strain HOC1, active compounds read low
# [24] = S. cerevisiae deletion strains, locus YKL190W, strain CNB1, active compounds read low
# [25] = S. cerevisiae deletion strains, locus YLR039C, strain RIC1, active compounds read low
# [26] = S. cerevisiae deletion strains, locus YLR058C, strain SHM2 (second series), active compounds read low
# [27] = S. cerevisiae deletion strains, locus YLR085C, strain ARP6, active compounds read low
# [28] = S. cerevisiae deletion strains, locus YLR262C, strain YPT6, active compounds read low
# [29] = S. cerevisiae deletion strains, locus YML094W, strain GIM5, active compounds read low
# [30] = S. cerevisiae deletion strains, locus YMR219W, strain ESC1, active compounds read low
# [31] = S. cerevisiae deletion strains, locus YMR263W, strain SAP30, active compounds read low
# [32] = S. cerevisiae deletion strains, locus YNL298W, strain CLA4 (second series), active compounds read low
# [33] = S. cerevisiae deletion strains, locus YNL322C, strain KRE1, active compounds read low
# [34] = S. cerevisiae deletion strains, locus YNR030W, strain Alg12, active compounds read low
# [35] = S. cerevisiae deletion strains, locus YOL006C, strain TOP1, active compounds read low
# [36] = S. cerevisiae deletion strains, locus YPR135W, strain CTF4, active compounds read low
# [37] = S. cerevisiae deletion strains, locus YJL187C, strain SWE1, active compounds read low
# [38] = S. cerevisiae deletion strains, locus YNL128W, strain TEP1, active compounds read low
smiles,measurement,setting,value
N[C@@H](CCl)C(=O)O,normalized growth,[1],0.98
same,normalized growth,[2],1.03
same,normalized growth,[3],0.99
same,normalized growth,[4],0.993
same,normalized growth,[5],1.05
same,normalized growth,[6],1.01
same,normalized growth,[7],1.03
same,normalized growth,[8],0.996
same,normalized growth,[9],1.01
same,normalized growth,[10],1.02
same,normalized growth,[11],1
CC(=O)Nc1cc2ccccc2oc1=O,normalized growth,[12],1
same,normalized growth,[13],1
same,normalized growth,[14],0.975
same,normalized growth,[15],1
same,normalized growth,[16],0.986
same,normalized growth,[17],1.02
same,normalized growth,[18],1.01
same,normalized growth,[19],0.997
same,normalized growth,[20],0.942
same,normalized growth,[21],0.988
same,normalized growth,[22],1.01
same,normalized growth,[23],0.997
same,normalized growth,[24],1
same,normalized growth,[25],1.06
same,normalized growth,[26],1.01
same,normalized growth,[27],1.01
same,normalized growth,[28],1.04
same,normalized growth,[29],0.997
same,normalized growth,[30],1
same,normalized growth,[31],0.996
same,normalized growth,[4],1.09
same,normalized growth,[5],0.984
same,normalized growth,[32],0.998
same,normalized growth,[33],1.01
same,normalized growth,[34],1
same,normalized growth,[35],0.958
same,normalized growth,[10],0.969
same,normalized growth,[11],0.985
same,normalized growth,[36],0.946
CC(=O)c1cc2cc(Br)ccc2oc1=O,normalized growth,[12],0.987
same,normalized growth,[13],0.967
same,normalized growth,[14],0.998
same,normalized growth,[16],0.994
same,normalized growth,[17],0.975
same,normalized growth,[18],0.976
same,normalized growth,[19],0.994
same,normalized growth,[20],0.818
same,normalized growth,[21],0.96
same,normalized growth,[37],0.97
same,normalized growth,[22],0.984
same,normalized growth,[23],0.948
same,normalized growth,[24],0.992
same,normalized growth,[25],0.618 (active)
same,normalized growth,[26],0.964
same,normalized growth,[27],0.936
same,normalized growth,[28],0.628 (active)
same,normalized growth,[29],0.999
same,normalized growth,[30],0.96
same,normalized growth,[31],1
same,normalized growth,[38],1.01
same,normalized growth,[5],0.994
same,normalized growth,[32],0.983
same,normalized growth,[33],0.964
same,normalized growth,[34],0.97
same,normalized growth,[10],1.02
same,normalized growth,[11],0.964
same,normalized growth,[36],0.717
CC(=O)c1cc2ccccc2oc1=O,normalized growth,[12],1.02
same,normalized growth,[13],1.01
same,normalized growth,[14],0.961
same,normalized growth,[15],1.02
same,normalized growth,[16],0.94
same,normalized growth,[17],1.01
same,normalized growth,[18],0.986
same,normalized growth,[20],1
same,normalized growth,[21],1.03
same,normalized growth,[37],0.999
same,normalized growth,[22],0.999
same,normalized growth,[23],0.988
same,normalized growth,[25],1.05
same,normalized growth,[26],1.01
same,normalized growth,[27],1.08
same,normalized growth,[28],1
same,normalized growth,[29],1.02
same,normalized growth,[30],0.993
same,normalized growth,[31],1.02
same,normalized growth,[38],1.01
same,normalized growth,[5],1.01
same,normalized growth,[32],1.07
same,normalized growth,[33],0.99
same,normalized growth,[34],1.05
same,normalized growth,[35],1.02
same,normalized growth,[10],1.13
same,normalized growth,[11],1.03
same,normalized growth,[36],0.984
same,normalized growth,"S. cerevisiae strains, strain wild type, active compounds read low",1.03
CCCCCCCCCCCCCCCCOCC(COCC(F)(F)F)OP(=O)(O)OCO (stereo unspecified),normalized growth,[12],0.947
same,normalized growth,[1],1
same,normalized growth,"S. cerevisiae deletion strains, locus YCL061C, strain MRC1 (second series), active compounds read low",0.987
same,normalized growth,[2],0.968
same,normalized growth,[3],0.995
same,normalized growth,[19],0.767 (active)
same,normalized growth,[23],1.03
same,normalized growth,[31],1.02
same,normalized growth,[6],0.995
same,normalized growth,[7],1
same,normalized growth,[8],0.964
same,normalized growth,[9],0.988
same,normalized growth,[10],0.881 (active)
same,normalized growth,[11],0.988
